Assay [1] can be described thus: NCI Yeast Anticancer Drug Screen. Data for the rad50 strain (AID 155).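 Further: 0% = growth of vehicle-only cultures of the same strain.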 The conditions noted are these: S. cerevisiae rad50 strain growth inhibition; at 50.0 µM; stronger effect = higher value. The gist of the method: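 Readout: growth inhibition relative to vehicle-treated cultures. Compound exposure was carried out in a genetically defined yeast strain deficient in DNA damage repair.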

Assay [2] is described as follows: NCI Yeast Anticancer Drug Screen. Data for the mec2-1 strain (AID 157). The settings on record: S. cerevisiae mec2-1 strain, at 50.0 µM, stronger effect = higher value. The gist of the method:
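Each compound was tested on mec2-1 yeast, a strain altered in DNA damage repair or cell cycle control. Growth inhibition is reported relative to vehicle.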

A short description of assay [3]: NCI Yeast Anticancer Drug Screen. Data for the sgs1 mgt1 strain (AID 161).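 Further: 0% = growth of cultures given vehicle only.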 The settings on record: S. cerevisiae sgs1 mgt1 strain, at 50.0 µM, stronger effect = higher value. The gist of the method: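 Mutant yeast exposed to compound; growth scored against vehicle-only wells.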
Assay [4] in a line: NCI Yeast Anticancer Drug Screen. Data for the cln2 rad14 strain (AID 165).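 Further: 0% = growth equal to vehicle treated cultures.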 The conditions noted are these: S. cerevisiae cln2 rad14 strain, at 50.0 µM, stronger effect = higher value. The gist of the method:
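Test compounds were added to cln2 rad14 yeast cultures; inhibition of growth was then determined by comparison with vehicle treatment.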

Assay [5] is described as follows: NCI Yeast Anticancer Drug Screen. Data for the bub3 strain (AID 167). The settings on record: S. cerevisiae bub3 mutant strain, at 50.0 µM, stronger effect = higher value. In outline:
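Readout: yeast growth inhibition, expressed relative to vehicle-only wells. The test organism is a mutant strain from a panel with lesions in DNA repair or checkpoint genes.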

Assay [6] in a line: NCI Yeast Anticancer Drug Screen. Data for the mlh1 rad18 strain (AID 175). The settings on record: S. cerevisiae mlh1 rad18 strain growth inhibition; at 50.0 µM; stronger effect = higher value. In outline:
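Inhibition values reflect reduced growth of mutant yeast versus vehicle-treated controls following compound exposure; the mutations affect DNA damage repair.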

The record followed here is PubChem BioAssay (NCI).

This is part of a sample that, as a whole, favours compounds with a hit. Of some 79,000 tested, about 15% had one in any assay. Unmarked numbers belong to inactive results. Active and inactive are the calls of the source. No stated cut-off is given here; in the data, active means growth inhibition above about 70%; inactive means the rest.

As for `CC(C)(C#N)OC(=O)c1cccc(C(=O)OC(C)(C)C#N)c1Sc1ccccc1`, the growth inhibition was 41.8% in assay [1]; -2.6% in assay [2]; -7.25% in assay [3]; 7.55% in assay [4]; -2% in assay [5]; -1.55% in assay [6].
As to `CCCCCCCCCCCCCCCCCCCCCCCCSC(=N)N`, the growth inhibition was 10.6% in assay [1]; 0.15% in assay [2]; 16.5% in assay [3]; 26.4% in assay [4]; -6.15% in assay [5]; 12.9% in assay [6].
Consider `OC1Cn2cc(Br)c[n+]2C1` (configuration not stated), for which the growth inhibition in assay [1] is 8.3%; in assay [2], -5.5%; in assay [3] it was -21.5%; in assay [4] it was 1.2%; in assay [5], -2%; in assay [6] it was -13.6%.
As for `COC(=O)C(Cc1cc(OC)c(OC)c(OC)c1)(NC(=O)c1ccccc1)P(=O)(OC)OC` (configuration not stated), the growth inhibition was -14.2% in assay [1]; -1.75% in assay [2]; -38.4% in assay [3]; -51.6% in assay [4]; 1.05% in assay [5]; -9.7% in assay [6].
In the case of `Cc1ccc(N=C2SC(c3ccc(C)cc3)(c3ccc(C)cc3)c3ccccc32)cc1`, the growth inhibition in assay [1] was -35%; in assay [2] it was 11.2%; in assay [3], -3.9%; in assay [4] it was -4.75%; in assay [5], -7.15%; in assay [6], -16.1%.
In the case of `O=C(c1ccccc1)C1C(C(=O)c2ccccc2)C1c1ccccc1` (configuration not stated), the growth inhibition in assay [1] is -11.3%; in assay [2] it was -4.45%; in assay [3], 21.3%; in assay [4], 3.4%; in assay [5], 31.3%; in assay [6], -16.1%.
As to `CCCCI(O)OS(=O)(=O)c1ccc(C)cc1`, the growth inhibition in assay [1] is 5.65%; in assay [2] it was 3.1%; in assay [3] it was -2.85%; in assay [4], -7.7%; in assay [5], -3.9%; in assay [6], -32.6%.
Turning to `CCN(CC)CC(O)c1ccc2ccccc2c1` (configuration not stated), the growth inhibition is 47.6% in assay [1]; 13.2% in assay [2]; 25.8% in assay [3]; -21.2% in assay [4]; 22.4% in assay [5]; 40.9% in assay [6].
With `CC(C)CC1NC(=O)CCC(NC(=O)C(Cc2ccc(O)cc2)NC(=O)OCc2ccccc2)C(=O)NC(Cc2ccccc2)C(=O)NC(Cc2ccccc2)NC1=O` (configuration not stated), the growth inhibition in assay [1] was -24.9%; in assay [2], -21.6%; in assay [3], -24%; in assay [4] it was 8.6%; in assay [5], -7.55%; in assay [6] it was -18%.
In the case of `O=C1Oc2ccccc2C(=O)C1=Ic1ccccc1`, the growth inhibition is 31.3% in assay [1]; 52.9% in assay [2]; 73.6% (active) in assay [3]; 51.3% in assay [4]; 38% in assay [5]; 56% in assay [6].
On to `Cc1cccc(C)c1N=Nc1ccc(O)c(CN(C)C)c1`, for which the growth inhibition in assay [1] is -6.2%; in assay [2] it was -14.7%; in assay [3] it was -12.1%; in assay [4], -3.6%; in assay [5], 22.6%; in assay [6], -8.85%.
`CC(=O)c1ccc2cc(Cl)ccc2c1`: the growth inhibition in assay [1] is 30.2%; in assay [2], 3.45%; in assay [3], 3.5%; in assay [4] it was -29.9%; in assay [5], 0.35%; in assay [6] it was 4.2%.
In the case of `COC(=O)C1(C2CCCCCCC2=O)NC(=S)NC(=O)C1C#N` (configuration not stated), the growth inhibition in assay [1] is 4.35%; in assay [2], -18.8%; in assay [3], -28.1%; in assay [4], 11.2%; in assay [5], -24.9%; in assay [6], -4.05%.
On to `COc1cc(C=O)ccc1OC(C)=O`, for which the growth inhibition in assay [1] was -33.3%; in assay [2], -15.3%; in assay [3], -35.9%; in assay [4], -31.4%; in assay [5], -10.6%; in assay [6], -24.3%.
Take `CC(O)(c1cccc(OCc2ccccc2)c1)c1ccccn1` (configuration not stated): the growth inhibition was 12.3% in assay [1]; 0.05% in assay [2]; 5.7% in assay [3]; -11.4% in assay [4]; -6.15% in assay [5]; -7.8% in assay [6].
With `N#CCC(=O)N1CCCCCCC1`, the growth inhibition was 20.4% in assay [1]; -8.9% in assay [2]; 2.7% in assay [3]; 0% in assay [4]; 6.05% in assay [5]; 0% in assay [6].
On to `CC12CCC(=O)C3C1CCCC32`, for which the growth inhibition was -0.45% in assay [1]; -6.2% in assay [2]; -13.9% in assay [3]; 1.2% in assay [4]; -2.15% in assay [5]; -21.6% in assay [6].
As for `NC(=O)COc1ccc(Br)cc1Br`, the growth inhibition is -0.1% in assay [1]; -3.15% in assay [2]; -12.7% in assay [3]; 13.6% in assay [4]; -6.3% in assay [5]; 11.8% in assay [6].
As to `N#Cc1ccc(Br)cc1`, the growth inhibition in assay [1] is 7.95%; in assay [2] it was -3.45%; in assay [3], 16.6%; in assay [4], -19.9%; in assay [5], -6.2%; in assay [6] it was 18.1%.
Consider `CC12CCC3=C(CCc4cc(O)ccc43)C1CCC2=O` (configuration not stated), for which the growth inhibition in assay [1] was -4.8%; in assay [2], 9.75%; in assay [3], 5.8%; in assay [4] it was -34.5%; in assay [5] it was -7.95%; in assay [6] it was 4.4%.
Consider `CC(=O)Nc1ccc2ccccc2c1SC1CC(=O)N(c2ccccc2)C1=O` (configuration not stated), for which the growth inhibition in assay [1] was -24.1%; in assay [2], -3%; in assay [3] it was -26.2%; in assay [4], -23.4%; in assay [5], -15.8%; in assay [6] it was -20.6%.
For `CCCc1cc2c(cc1CSc1ccccc1C(=O)O)OCO2`, the growth inhibition in assay [1] was -13.6%; in assay [2] it was -8.75%; in assay [3], -1.9%; in assay [4], -84.7%; in assay [5] it was -7.6%; in assay [6] it was -12.4%.
Take `COc1ccc(Cc2nc3c([nH]2)c(=O)n(C)c(=O)n3C)cc1`: the growth inhibition in assay [1] was -0.05%; in assay [2], -14.1%; in assay [3] it was 0.05%; in assay [4], -50.8%; in assay [5], 1.2%; in assay [6], 1.2%.
With `CCOC(=O)C/C(C)=N\NS(=O)(=O)c1ccc([N+](=O)[O-])cc1`, the growth inhibition in assay [1] was 3.05%; in assay [2], -16.5%; in assay [3], 8.85%; in assay [4], -30.1%; in assay [5] it was 8%; in assay [6], 2.45%.
Turning to `C[C@H]1C(=O)CCC2[C@]3(C)CC4OC(=O)C5(CC[C@@]6(C)CCC(C)(C)CC6C45C)C3CC[C@@]21C` (some centres not stated), the growth inhibition in assay [1] was -0.7%; in assay [2], -7.25%; in assay [3], -25.9%; in assay [4] it was -3.65%; in assay [5], -34.9%; in assay [6], -15%.
As to `CC(C)(C)[Si](C)(C)OCC1CCC(n2cnc3c(=O)[nH]cnc32)O1` (configuration not stated), the growth inhibition in assay [1] was 14.7%; in assay [2] it was -6.75%; in assay [3] it was 7.6%; in assay [4] it was -4.1%; in assay [5], 12.8%; in assay [6], -7.25%.
For the compound `O=c1[nH]n(CCc2ccccc2CCl)c2ccc([N+](=O)[O-])cc12`, the growth inhibition was 26% in assay [1]; 14.6% in assay [2]; 16.4% in assay [3]; 9.45% in assay [4]; 38.7% in assay [5]; -10.6% in assay [6].
As to `Cc1ccc(S(=O)(=O)c2ccc(C(=O)O)cc2)cc1`, the growth inhibition in assay [1] was 8.1%; in assay [2], 10.4%; in assay [3], 10.8%; in assay [4] it was -6.05%; in assay [5], 4.05%; in assay [6] it was 17%.
With `CC(=O)CC(=O)Nc1ccccc1C`, the growth inhibition was -5.2% in assay [1]; 5.95% in assay [2]; 2.4% in assay [3]; -27.4% in assay [4]; -11.2% in assay [5]; -22.7% in assay [6].
For `CC(=O)OC1[C@@H](OC(C)=O)[C@H](OC(C)=O)C2(CO2)[C@H](OC(C)=O)[C@H]1OC(C)=O` (some centres not stated), the growth inhibition was -7.05% in assay [1]; -4.45% in assay [2]; -6.4% in assay [3]; -29.6% in assay [4]; -0.15% in assay [5]; 12.8% in assay [6].
As for `O=C(O)CSC(=S)c1ccccc1`, the growth inhibition in assay [1] was 16.4%; in assay [2], 19.8%; in assay [3] it was 4%; in assay [4] it was -5.7%; in assay [5] it was -15.8%; in assay [6], -12.9%.
Regarding `O=C(NC(=O)c1cc2cc(Br)cc(Br)c2oc1=O)Oc1ccccc1`, the growth inhibition is 24.9% in assay [1]; 19.4% in assay [2]; 14.1% in assay [3]; 25.4% in assay [4]; -2.55% in assay [5]; 13.1% in assay [6].
With `Clc1ccc2sc(-n3ccc4ccccc43)nc2c1`, the growth inhibition is -35.9% in assay [1]; -12.3% in assay [2]; -24.7% in assay [3]; 7.65% in assay [4]; -15.4% in assay [5]; -30.7% in assay [6].
Regarding `COc1ccc(C(=O)N/N=C/c2cccc3ccccc23)cc1`, the growth inhibition in assay [1] was -3%; in assay [2], 36.5%; in assay [3] it was 13%; in assay [4] it was -23.1%; in assay [5], 43.8%; in assay [6], 33.6%.
For `CCOC(=O)CSc1[nH]c(NC(=S)Nc2ccccc2)c(C(N)=O)c1C(N)=O`, the growth inhibition in assay [1] was -14.2%; in assay [2], -8.2%; in assay [3], 23.7%; in assay [4], -1.2%; in assay [5] it was 7.5%; in assay [6], -4.45%.
With `Cn1cnc(N)c1S(N)(=O)=O`, the growth inhibition in assay [1] is -11.8%; in assay [2], 2.45%; in assay [3], 9.7%; in assay [4], -6%; in assay [5], -6.3%; in assay [6], 26.1%.
For `O=C(/C(N=Nc1ccccc1)=C(\O)c1ccccc1)c1ccccc1`, the growth inhibition in assay [1] is -8.15%; in assay [2], -9.7%; in assay [3] it was 2.45%; in assay [4], 11.8%; in assay [5], 7.05%; in assay [6], -6.2%.
